We go through 59 compounds from PubChem BioAssay AID493008 (The Scripps Research Institute Molecular Screening Center, 2010).

About 800 (0.24%) of roughly 340,000 compounds were called active. The list comes from a sample in which actives are over-represented; it also holds similar structures and randomly drawn compounds. A number with no mark means an inactive call.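 Rule for the calls: active = activation above the mean over all tested compounds plus 3 SD (cut at about 30% in these data); inactive = the rest.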

For the assay, the target named is Troponin I, cardiac muscle (Homo sapiens) + Troponin T, cardiac muscle (Homo sapiens) + Troponin C, slow skeletal and cardiac muscles (Homo sapiens) (UniProt P19429+P45379+P63316). Briefly: cardiac RTF calcium sensitivity activators, primary screen, biochemical, IANBD-TnC fluorescence, EC20 calcium (AID 493008).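 Note: rise in fluorescence read as greater calcium sensitivity of cardiac thin filaments.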 The note with it: IANBD-labeled TnC RTF fluorescence at EC20 calcium; at 7.2 µM; stronger effect = higher value; 0% EC20 calcium, 100% full calcium.
For the compound `CCOc1cc(-c2cc(-c3ccc(NC(C)=O)cc3)nc(N)c2C#N)ccc1O`, the activation was -2.6%.

As for `O=C(NC(=S)N1CCc2ccccc21)c1ccco1`, the activation was -3.2%.

In the case of `CSCC[C@H](NC(=O)NCc1cccs1)C(=O)O`, the activation is 4.37%.

As to `CCOC(=O)/C=C/C(=O)OCC(=O)NC(c1ccccc1)c1ccccc1`, the activation was -0.28%.

With `Cc1ccccc1NC(=O)c1ccc(COc2ccc3c(C)cc(=O)oc3c2)cc1`, the activation was 1.18%.

As to `COc1ccc(NC(C(=O)Nc2cccc(C(C)=O)c2)c2ccccc2)cc1` (centres undefined), the activation is 2.77%.

For the compound `O=C(CCS(=O)(=O)Cc1ccccc1F)NCCCN1CCCCC1`, the activation was 5.59%.

Regarding `Nc1ncnc2c1ncn2[C@@H]1O[C@H](CNS(=O)(=O)c2ccc(-c3ccno3)s2)[C@@H](O)[C@H]1O`, the activation was -2.32%.

On to `Cc1c(C)n2c(SCC(=O)NC3CCCC3)nnc2[nH]c1=O`, for which the activation was 0.28%.

`Cc1ccccc1-n1c(C)cc(/C=C2\NC(=O)NC2=O)c1C`: the activation is -2.97%.

Take `CCc1ccc(CN(C)C(=O)CCc2nnc(-c3ccc(-c4ccccc4)cc3)o2)nc1`: the activation was -1.69%.

With `CCOc1cc(/C=C(\C#N)c2nc(-c3cccs3)c(NC(C)=O)s2)ccc1O`, the activation was 53.3% (active).

Turning to `Cc1c(CCC(=O)O)c(=O)oc2cc3occ(-c4ccccc4)c3cc12`, the activation was 5.11%.

In the case of `CCCC(C)C(=O)Nc1ccc(NC(C)=O)cc1` (centres undefined), the activation was -2.2%.

For `O=C(NCc1ccccc1CN1CCCC1)c1cccc(S(=O)(=O)Nc2ccc(F)cc2)c1`, the activation was -1.12%.

Turning to `O=C(COC(=O)c1cccc(Br)c1)Nc1cccc2c1C(=O)c1ccccc1C2=O`, the activation is -3.82%.

With `CN1CCNC(=O)C1CC(=O)NCCC1=CCCCC1` (centres undefined), the activation was 9.88%.

Take `CCOC(=O)/C(C#N)=C/c1ccc(OCC(=O)Nc2ccccc2)c(OC)c1`: the activation is 6.94%.

For `C[C@H](NC(=O)c1[nH]cnc1C(=O)Nc1nccs1)c1ccccc1`, the activation was -1.35%.

Take `Cc1ccc(CN2CCN(Cc3ccc4ncccc4c3)CC2CCO)cc1` (centres undefined): the activation was 0.85%.

In the case of `Cc1[nH]c(N)nc(=S)c1CCCNc1ccccc1`, the activation is -2.1%.

On to `Cc1ccc(S(=O)(=O)n2cccc2CO)cc1`, for which the activation is 3.89%.

As to `CCOc1cc(C=NNC(=O)CCCC(=O)NN=Cc2ccc(O)c(OCC)c2)ccc1O`, the activation is 3.71%.

`NC(=O)c1ccc(NC(=O)COC(=O)c2c3c(nc4ccccc24)/C(=C\c2ccc4c(c2)OCO4)CCC3)cc1`: the activation is 514% (active).

As for `COCCCNC(=O)CNC(=S)N(Cc1cc(OC)c(OC)c(OC)c1)C1CCCC1`, the activation is -8.44%.

With `COc1ccc(C(=O)Nc2ccc(-n3nncc3C(C)(C)C)cc2)cc1`, the activation was -5.43%.

Consider `O=C(CC12CC3CC(CC(C3)C1)C2)Nc1ccc2c(c1)COC2=O`, for which the activation was -1.12%.

Regarding `CC1=C(C(=O)OCc2ccccc2)C(c2ccco2)n2ncnc2N1` (centres undefined), the activation was 8.65%.

For the compound `O=C(COC(=O)c1ccncc1)Nc1ccc2c(c1)OCO2`, the activation was -5.52%.

As to `CC(C)NC(=O)N1CCN(c2ccncc2S(=O)(=O)N2CCCCC2)CC1`, the activation was 1.09%.

Turning to `COc1cccc2c1C(=O)c1c(O)c3c(c(O)c1C2=O)CC(O)(C(C)=NNC(=O)c1ccc(Cl)c(Cl)c1)CC3OC1CC(N)C(O)C(C)O1` (centres undefined), the activation was 220% (active).

Consider `O=C(CSc1ncnc2sccc12)N1CCN(C(=O)c2cccs2)CC1`, for which the activation was 0.04%.

As for `Cc1cccc(NC(=O)CSc2nc3c(c(=O)[nH]2)CCC3)c1C`, the activation is 5.1%.

For the compound `Cc1ccccc1-n1nc(SCC(=O)O)sc1=S`, the activation is -0.8%.

As for `Oc1ccc(-c2nc3ccccc3nc2-c2ccc(O)cc2O)c(O)c1`, the activation is 2.23%.

Take `COc1ccc(C(=O)Oc2ccc(-c3nnco3)cc2)cc1S(=O)(=O)N1CCOCC1`: the activation is 5.67%.

Turning to `CSC1=NCCN1C(=O)Cc1cccc2ccccc12`, the activation is -2.5%.

Regarding `CCC1(C)COC(c2ccc(OC)c(OC)c2)OC1` (centres undefined), the activation was 15.5%.

As to `O=C(NNC1CC(=O)N(c2cccc(Cl)c2)C1=O)c1cccnc1` (centres undefined), the activation was 3.38%.

For the compound `Cc1ccccc1OCCC(=O)OCC(=O)NC(C)c1ccccc1` (centres undefined), the activation was 1.21%.

In the case of `CCN1CCN(c2ccc(S(=O)(=O)N3CCCCC3)cc2NC(=O)c2cccc(NC(C)=O)c2)CC1`, the activation is -0.39%.

With `CCOc1nc(OCC)nc(-n2cc(-c3ccccc3)nn2)n1`, the activation was -0.01%.

With `N#Cc1c(NCCO)ccc([N+](=O)[O-])c1NCCO`, the activation was -0.27%.

For the compound `Cc1ccc(CNC(=O)c2cccc3c2C(=O)c2ccc(N4CCC(C)CC4)cc2S3(=O)=O)cc1`, the activation is 100% (active).

With `CC1CCCC(C)N1C(=O)CN1CCN(c2nc(-c3ccc(F)cc3)cs2)CC1` (centres undefined), the activation was -5.89%.

On to `O=C1Nc2ccccc2/C1=C/c1ccnc2ccccc12`, for which the activation is 3.84%.

In the case of `O=C(NC1CCCC1)C(c1ccco1)N(C(=O)c1csnn1)c1ccccc1` (centres undefined), the activation is -5.15%.

As for `CCOC(=O)C1=C(C)NC2=C(C(=O)CC(C)(C)C2)C1c1ccsc1` (centres undefined), the activation is 8.26%.

On to `O=S(=O)(Nc1cccc(Oc2ccc(Cl)cc2)n1)c1ccc(F)cc1`, for which the activation was -5.16%.

For `COc1ccc(C(=O)OCc2cc(=O)n3ccsc3n2)cc1F`, the activation was -7.02%.

Consider `O=C(OCCOc1ccccc1Cl)c1cc(S(=O)(=O)N2CCCCC2)ccc1N1CCOCC1`, for which the activation was -4.46%.

For the compound `OCC[C@H]1C[C@@H](O)[C@H](O)[C@]2(OCCCc3ccccc32)O1`, the activation was 2.9%.

For the compound `CCCCCCc1cc2cc(-c3nnc(-c4ccccc4)o3)c(=O)oc2cc1O`, the activation was 76.8% (active).

On to `CCOC(=O)/C(C#N)=C/c1ccc(N2CCN(Cc3ccccc3)CC2)cc1`, for which the activation was 42.2% (active).

Turning to `CC1(C)CC(=O)C/C(=N\NC(=O)c2cccs2)C1`, the activation was 9.93%.

As to `O=C(Nc1cccc(F)c1)c1coc(=O)c(Br)c1`, the activation is 2.96%.

In the case of `CC(C)(C)c1ccc(/C=C/C(=O)NC2CCS(=O)(=O)C2)cc1` (centres undefined), the activation was 8.91%.

For the compound `C/C(=C/c1ccccc1)C(=O)N1CCN(c2ccccc2)CC1`, the activation is 9.01%.

For `CCOc1ccc2oc(C(=O)N(CC)CC(=O)Nc3ccc(NC(C)=O)cc3)c(C)c2c1`, the activation is -0.31%.
